The source of these data is PubChem BioAssay (Tox21).

Values joined by “and” are separate entries in the source; they are usually repeats but may differ in a detail not shown here. Identical values can stand only once. Inconclusive results are not listed. More than one record can exist for a structure, and the calls need not agree. Active and inactive are the calls of the source. Unless noted, calls follow the shape of the dose curve; as a rule, active = well fitted cell-killing curve with a large enough effect in the repeat runs; inconclusive = weak or mixed curves; inactive = flat fitted curve, though single readings scatter.
% is scaled to controls: 0 for no effect and ±100 for the full control effect; potency is read from the fitted curve at half-maximal effect.

Chain of Androgen receptor (Homo sapiens) (P10275 whole entry, looked up): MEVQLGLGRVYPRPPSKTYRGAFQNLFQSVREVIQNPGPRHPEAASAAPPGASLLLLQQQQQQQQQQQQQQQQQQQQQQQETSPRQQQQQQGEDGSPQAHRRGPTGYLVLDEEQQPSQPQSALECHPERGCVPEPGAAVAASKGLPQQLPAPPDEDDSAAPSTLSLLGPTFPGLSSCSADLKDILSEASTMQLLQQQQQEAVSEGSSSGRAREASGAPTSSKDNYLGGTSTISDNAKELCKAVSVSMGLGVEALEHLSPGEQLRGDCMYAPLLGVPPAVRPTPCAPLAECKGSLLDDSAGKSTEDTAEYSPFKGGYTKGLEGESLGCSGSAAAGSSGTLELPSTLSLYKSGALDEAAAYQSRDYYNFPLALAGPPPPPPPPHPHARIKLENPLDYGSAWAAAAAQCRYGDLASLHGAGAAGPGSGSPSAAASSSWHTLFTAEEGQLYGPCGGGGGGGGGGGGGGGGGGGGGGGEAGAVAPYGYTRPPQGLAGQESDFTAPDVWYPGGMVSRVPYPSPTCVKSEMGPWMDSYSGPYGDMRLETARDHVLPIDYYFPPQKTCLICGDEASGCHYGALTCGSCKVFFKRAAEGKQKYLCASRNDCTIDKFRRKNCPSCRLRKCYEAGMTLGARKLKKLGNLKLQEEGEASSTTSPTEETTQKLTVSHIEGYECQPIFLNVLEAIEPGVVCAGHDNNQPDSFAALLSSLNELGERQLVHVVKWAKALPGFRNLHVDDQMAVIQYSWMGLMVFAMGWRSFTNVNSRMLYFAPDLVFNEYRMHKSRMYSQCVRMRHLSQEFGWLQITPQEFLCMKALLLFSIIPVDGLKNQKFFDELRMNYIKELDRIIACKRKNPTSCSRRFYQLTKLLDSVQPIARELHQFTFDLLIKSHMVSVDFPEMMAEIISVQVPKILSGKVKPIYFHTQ

For one test, the target named is Androgen receptor (Homo sapiens) (UniProt P10275). The experiment in a line: qHTS assay to identify small molecule agonists of the androgen receptor (AR) signaling pathway in the presence of an antagonist (AID 1259381; calls by dose curve; also: nearly all actives have a fitted effect of over 15% in size). The note with it: MDA-kb2 MMTV-luciferase, AR agonist + nilutamide, 16 h; series mostly up to 92.4 µM; activation: at the top concentration. The method, boiled down:
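Reporter-gene luminescence from MDA-kb2 cells exposed 16hr at 37C (0% CO2) to 15-point compound titrations with 3.0uM final nilutamide as AR antagonist.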
For the compound `Cc1ccc([N+](=O)[O-])[c]2c1[O][Hg]2`, the “activation” value is -9.7% [at 42.5 µM] (inactive).

For the compound `S=C=NCCc1ccccc1`, the “activation” value was -5.93% (inactive).

Turning to `CCC[CH2][Sn]([CH2]CCC)([CH2]CCC)[O][Sn]([CH2]CCC)([CH2]CCC)[CH2]CCC`, the activation was -10.6% [at 8.39 µM] (inactive).

For `COc1ccc2c(c1OC)C(=O)O[C@@H]2[C@H]1c2cc3c(cc2CCN1C)OCO3`, the “activation” value is -1.3% (inactive).

Take `C=CCOC(=O)c1ccccc1N`: the “activation” value was -0.0122% (inactive).

For `C[C@]12CC[C@H]3[C@@H](CCC4=CC(=O)CC[C@@H]43)[C@@H]1CC[C@@H]2OC(=O)CCc1ccco1`, the Potency is 23.7 nM (active).

As to `CN(C)c1ccc(N)cc1`, the “activation” value was -9.26% (inactive).

Turning to `CC(C)=CC1C(C(=O)OC(C#N)c2cccc(Oc3ccccc3)c2)C1(C)C` (stereo unspecified), the “activation” value is 2.17% (inactive).

Tested on in the next test: not listed separately
The experiment in a line: qHTS assay to identify small molecule antagonists of the estrogen receptor beta (ER-beta) signaling pathway - cell viability counter screen (AID 1259382). Also: nearly all actives have a fitted effect of over 55% in size. The note with it: ER-beta-UAS-bla HEK293T viability, CellTiter-Glo luminescence, 16 h; series mostly up to 92.4 µM; activity change, negative = cytotoxicity: at the top concentration. In outline: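 Viability is scored by CellTiter-Glo luminescence (30 min, room temperature) in ER-beta-UAS-bla HEK293T wells already read for reporter fluorescence. Compound exposure lasts 16 hr at 37C alongside 1nM 17-beta-estradiol in charcoal-stripped serum medium.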
(Quantitative high-throughput screening tests each substance at several concentrations.)
For `ClC(Cl)C(Cl)(Cl)Cl`, the “activity change, negative = cytotoxicity” value was 4.71% (inactive).

Take `Cc1ccc([N+](=O)[O-])[c]2c1[O][Hg]2`: the Potency is 5.31 µM (active).

In the case of `Clc1ccc(C2(Cn3cncn3)OCCO2)c(Cl)c1`, the “activity change, negative = cytotoxicity” value is 7.76% (inactive).

As to `CCCCCCCCCCCCCCn1cc[n+](C)c1`, the Potency is 34.4 µM (active) and 34 µM (active) and inactive.

On to `S=C=NCCc1ccccc1`, for which the “activity change, negative = cytotoxicity” value is -12.2% (inactive).

With `CC(C)N(C(=O)SC/C(Cl)=C/Cl)C(C)C`, the “activity change, negative = cytotoxicity” value is 5.41% (inactive).

`Brc1cccc(-c2ccccc2)c1`: the “activity change, negative = cytotoxicity” value was -0.243% (inactive).

For the compound `CCN(CC)CCc1c[nH]c2ccccc12`, the “activity change, negative = cytotoxicity” value was -13.5% (inactive).

In the case of `CCC1COC(Cn2cncn2)(c2ccc(Cl)cc2Cl)O1` (stereo unspecified), the “activity change, negative = cytotoxicity” value is -9.17% (inactive).

`Cc1cnc2c(C(=O)O)c(Cl)ccc2c1`: the “activity change, negative = cytotoxicity” value was 6.4% (inactive).

As to `CCC(C)c1cccc(C(C)CC)c1O` (stereo unspecified), the “activity change, negative = cytotoxicity” value is 0.166% (inactive).

For `CCCCc1ccccc1`, the “activity change, negative = cytotoxicity” value is -3.16% (inactive).

With `CC(Cc1ccc(OCC(=O)O)cc1)NCC(O)c1csc(C(F)(F)F)n1` (stereo unspecified), the “activity change, negative = cytotoxicity” value is 4.96% (inactive).

For `CCC[CH2][Sn]([CH2]CCC)([CH2]CCC)[O][Sn]([CH2]CCC)([CH2]CCC)[CH2]CCC`, the Potency was 1.19 µM (active).

In the case of `COc1ccc2c(c1OC)C(=O)O[C@@H]2[C@H]1c2cc3c(cc2CCN1C)OCO3`, the “activity change, negative = cytotoxicity” value was 0.0288% (inactive).

`C=CCOC(=O)c1ccccc1N`: the “activity change, negative = cytotoxicity” value is -26% (inactive).

With `NC(=O)C(Cl)Cl`, the “activity change, negative = cytotoxicity” value is 6.11% (inactive).

As for `CC1(C)[C@H](/C=C2\CCSC2=O)[C@@H]1C(=O)OCc1coc(Cc2ccccc2)c1`, the “activity change, negative = cytotoxicity” value is -3.05% (inactive).

With `C[C@]12CC[C@H]3[C@@H](CCC4=CC(=O)CC[C@@H]43)[C@@H]1CC[C@@H]2OC(=O)CCc1ccco1`, the “activity change, negative = cytotoxicity” value is -2.88% [at 42.5 µM] (inactive).

As to `O=[N+]([O-])c1ccc(CCl)cc1`, the “activity change, negative = cytotoxicity” value is -10.5% (inactive).

Turning to `COc1cnc(OC)n2nc(NS(=O)(=O)c3c(OCC(F)F)cccc3C(F)(F)F)nc12`, the “activity change, negative = cytotoxicity” value was -1.66% (inactive).

Turning to `CCNc1nc(NC(C)C(C)C)nc(SC)n1` (stereo unspecified), the “activity change, negative = cytotoxicity” value is -12.8% (inactive).

Regarding `Nc1ccccc1-c1ccccc1`, the “activity change, negative = cytotoxicity” value was -24.3% (inactive).

For `CN1[C@@H]2CC[C@H]1CC(O)C2` (stereo partly specified), the “activity change, negative = cytotoxicity” value is -5.99% (inactive).

With `COC(=O)/C=C(\C)OP(=O)(OC)OC`, the “activity change, negative = cytotoxicity” value was 0.305% (inactive).

In the case of `CC(C)[C@@H](Nc1ccc(C(F)(F)F)cc1Cl)C(=O)OC(C#N)c1cccc(Oc2ccccc2)c1` (stereo partly specified), the “activity change, negative = cytotoxicity” value is 8.86% (inactive).

Consider `O=C(Cl)c1ccccc1F`, for which the “activity change, negative = cytotoxicity” value was 2.69% (inactive).

For the compound `CN/C(=N\[N+](=O)[O-])NCc1cnc(Cl)s1`, the “activity change, negative = cytotoxicity” value is -0.144% (inactive).

Take `CC(C)C(Br)C(=O)NC(N)=O` (stereo unspecified): the “activity change, negative = cytotoxicity” value was 3.74% [at 42.5 µM] (inactive).

With `CC(C)=CC1C(C(=O)OC(C#N)c2cccc(Oc3ccccc3)c2)C1(C)C` (stereo unspecified), the “activity change, negative = cytotoxicity” value is -0.109% (inactive).

Turning to `O=[N+]([O-])c1ccccc1-c1ccccc1`, the “activity change, negative = cytotoxicity” value was 0.0469% (inactive).

As for `COC(=O)c1ccccc1S(=O)(=O)NC(=O)Nc1nc(C)nc(OC)n1`, the “activity change, negative = cytotoxicity” value is -0.402% (inactive).

As to `CNC(=O)/C=C(\C)OP(=O)(OC)OC`, the “activity change, negative = cytotoxicity” value is 2.84% (inactive).

`C#CCC1=C(C)C(OC(=O)C2C(C=C(C)C)C2(C)C)CC1=O` (stereo unspecified): the “activity change, negative = cytotoxicity” value is -15% (inactive).

`COCCC#N`: the “activity change, negative = cytotoxicity” value was 2.34% (inactive).

In the case of `O=S(=O)(O)F`, the “activity change, negative = cytotoxicity” value was 4.9% (inactive).

Turning to `Cc1c([N+](=O)[O-])cc2c(c1[N+](=O)[O-])C(C)(C)CC2(C)C`, the “activity change, negative = cytotoxicity” value was 0.65% (inactive).

`Cc1cccc(Cc2cnc[nH]2)c1C`: the “activity change, negative = cytotoxicity” value is 5.31% [at 42.5 µM] (inactive).
